In the library only some 19% were active in any assay of this set; here they are far more common.
ELG1 DNA repair: inhibitors of ELG1-dependent DNA repair in HEK293T cells; HEK293T ELG1-luciferase reporter, luminescence, 16 h; DNA damage induced by 5-fluorouridine; Potency, µM (titrated, usually from 46.1 µM), for inactives: at the top dose activity change, negative = inhibition, actives largely listed as inhibitors; actives 2.3% (n = 330,000); AID 504467; further: potency means the concentration at half of the fitted maximal effect; nearly all actives have a fitted effect of over 55% in size
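HEK293T cells expressing luciferase-tagged ELG1 (2,000/well) received 5-Fluorouridine plus compound or DMSO for 16 hr at 37 °C. Luciferase was read by ONE-Glo luminescence after 30 min at room temperature.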
TDP1 cell CPT: growth inhibition of DT40 Tdp1-/-;hTDP1 cells with camptothecin (screen for TDP1 inhibitors). actives 12% (n = 420,000). chicken DT40 Tdp1-/-;hTDP1 cells + 20 nM CPT, ATP luminescence, 48 h. Potency, µM (series often up to 46.2 µM), without a hit: at the top dose activity change, negative = growth inhibition, most hits filed as inhibitors; further: potency means the concentration at half of the fitted maximal effect; nearly all actives have a fitted effect of over 55% in size
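Chicken DT40 Tdp1-/- cells complemented with human TDP1, 400 cells/well, exposed to compounds plus 20 nM camptothecin for at least 48 h at 37 C; viability read as ATP content by CellTiter-Glo luminescence.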
HT1080 IDH1KD tx: kills HT-1080 cells with IDH1 knockdown | HT-1080 IDH1 knockdown viability, ATP luminescence, 48 h | Potency, µM (series often up to 46.1 µM), inactives show at the top dose activity, negative = toxicity, actives largely listed as cytotoxic | actives 2% (n = 360,000);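 further: potency means the concentration at half of the fitted maximal effect; 0% = DMSO wells and -100% = cell-free medium wells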
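CellTiter-Glo luminescence after 48 h compound exposure at 37 degrees C of IDH1-knockdown HT-1080 cells in 5% FBS RPMI. %Activity scaled between DMSO wells and cell-free media wells, with curves fitted and assigned curve classes.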
DT40 TDP1 no CPT: qHTS for Inhibitors of human tyrosyl-DNA phosphodiesterase 1 (TDP1): qHTS in cells in absence of CPT; AID 686978, 2013; Potency, µM (series often up to 46.2 µM), without a hit: at the highest dose activity change, negative = growth inhibition, most hits filed as inhibitors; actives 15% (n = 420,000); DT40 Tdp1-/- hTDP1 cells, no CPT, ATP luminescence, 48 h; further: potency means the concentration at half of the fitted maximal effect; nearly all actives have a fitted effect of over 55% in size
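Camptothecin absent (DMSO only). Human TDP1-complemented DT40 knockout cells, 400 cells/well, 37 °C for minimum 48 hr; ATP measured via CellTiter-Glo, 30 min dark incubation, luminescence.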
HT1080NT lethal: kills 2HG-producing HT-1080-NT fibrosarcoma cells; HT-1080-NT fibrosarcoma viability, CellTiter-Glo ATP luminescence, 48 h; Potency, µM (top dose mostly 46.1 µM), for inactives: at the top dose activity, negative = less viability, hits mostly cytotoxic; actives 1.6% (n = 360,000); AID 686970;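 further: NT is the 2HG producing partner of a matched IDH1 knockdown line; potency means the concentration at half of the fitted maximal effect; 0% = DMSO-treated cells and -100% = media-only wells without cells; nearly all actives have a fitted effect of over 55% in size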
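A 48-hour cytotoxicity screen used HT-1080-NT cells plated 2 hours before compound delivery. ATP-based CellTiter-Glo luminescence measured viability, normalized to DMSO and no-cell controls.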
IL1B secr inh: blocks inflammasome-driven IL-1 beta release; THP-1 LPS/ATP IL-1B secretion, AlphaLISA, 16 h; hits give low values; activity change, % at 57.5 µM; actives 4.7% (n = 360,000); in the data active means activity change below about -50%; inconclusive means mostly about -30% to -49%
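THP-1 cells pretreated 1 hr with compounds (up to 57.5 uM final), then stimulated with LPS (250 ng/mL final) plus ATP (1.25 mM final); secreted IL-1B measured by AlphaLISA after 16 hr, decreased signal indicating inhibition.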
* = called active by the depositor. Unless noted, the call rests on the fitted dose curve; in most records, active means well fitted curve in the direction sought with a large enough effect; inconclusive means small, poorly fitted or top-dose-only effect, or another doubt; inactive means no such curve, though single readings can be large; an effect the other way counts as inactive or inconclusive. Unless noted, on the % scale 0 is the no-effect control and ±100 the full control effect.

What do the screens show for `CCCCn1c2c(c(=N)c3c1CCC3)CCC2`?
ELG1 DNA repair: 1.6µM*; TDP1 cell CPT: 6.5µM*; HT1080 IDH1KD tx: -18%; DT40 TDP1 no CPT: 4.6µM*; HT1080NT lethal: -17%; IL1B secr inh: -3

How did O=C1CCc2cc(NS(=O)(=O)c3ccc([N+](=O)[O-])cc3)cc3c2N1CC3 do in these assays?
ELG1 DNA repair: 12%; TDP1 cell CPT: -6%; HT1080 IDH1KD tx: -2%; DT40 TDP1 no CPT: -8%; HT1080NT lethal: -5%; IL1B secr inh: 26

How did COc1ccccc1-c1cc(C(F)(F)F)nc(S(=O)(=O)CCCC(=O)N2CCOCC2)n1 do in these assays?
ELG1 DNA repair: inconclusive; TDP1 cell CPT: 2.6µM*; HT1080 IDH1KD tx: 16µM*; DT40 TDP1 no CPT: 2.3µM*; HT1080NT lethal: 16µM*; IL1B secr inh: -118*

Results for COc1ccccc1N1CCN(C(c2ccccc2)c2nnnn2CCc2ccccc2)CC1 (stereo unspecified) ?
ELG1 DNA repair: inconclusive; TDP1 cell CPT: 18µM*; HT1080 IDH1KD tx: -20%; DT40 TDP1 no CPT: 18µM*; HT1080NT lethal: -1%; IL1B secr inh: 0

Results for Cc1cc(C)cc(-n2c(SCC(=O)NCc3ccc4c(c3)OCO4)nc3ccccc3c2=O)c1 ?
ELG1 DNA repair: inconclusive; TDP1 cell CPT: 7.3µM*; HT1080 IDH1KD tx: 4%; DT40 TDP1 no CPT: 18µM*; HT1080NT lethal: 1%; IL1B secr inh: -8

What do the screens show for `CC1CC(C)CN(CCCNC(=O)c2ccc3c(SCC(=O)O)c4c(nc3c2)CCC4)C1` (stereo unspecified)?
ELG1 DNA repair: 6%; TDP1 cell CPT: -1%; HT1080 IDH1KD tx: 8%; DT40 TDP1 no CPT: 9%; HT1080NT lethal: -9%; IL1B secr inh: -16

Results for CC(C)c1cc(C(=O)NNC(=S)NCc2ccco2)c(O)c(C(C)C)c1 ?
ELG1 DNA repair: 18µM*; TDP1 cell CPT: inconclusive; HT1080 IDH1KD tx: 16µM*; DT40 TDP1 no CPT: inconclusive; HT1080NT lethal: inconclusive; IL1B secr inh: -54*

What do the screens show for `COc1ccc(SCc2cc(=O)c3cc(Cl)ccc3[nH]2)cc1`?
TDP1 cell CPT: 21µM*; DT40 TDP1 no CPT: 3.7µM*

How did COc1ccc(C(=O)N/C(=C\c2ccco2)C(=O)NCCN2CCOCC2)cc1 do in these assays?
ELG1 DNA repair: 8%; TDP1 cell CPT: 3%; HT1080 IDH1KD tx: 8%; DT40 TDP1 no CPT: 6%; HT1080NT lethal: 8%; IL1B secr inh: 1

Results for COc1cc(/C=N/n2cnn(Cc3ccccc3Cl)c2=S)cc(OC)c1OC ?
ELG1 DNA repair: 23µM*; TDP1 cell CPT: -29%; HT1080 IDH1KD tx: -4%; DT40 TDP1 no CPT: inconclusive; HT1080NT lethal: -7%; IL1B secr inh: 19

Results for Cc1cccc(C(=O)Nc2ccc(NC(=O)c3ccccc3)cc2)c1 ?
ELG1 DNA repair: -15%; TDP1 cell CPT: inconclusive; HT1080 IDH1KD tx: 1%; DT40 TDP1 no CPT: inconclusive; HT1080NT lethal: 4%; IL1B secr inh: -58*

How did CCOc1ccc(CCN2C(=O)C(=O)N([C@@H](CC(C)C)CN3CCC[C@H]3CN3C(=O)C(=O)NC[C@@H]3CC(C)C)C[C@@H]2Cc2ccc(O)cc2)cc1 do in these assays?
TDP1 cell CPT: 16µM*; HT1080 IDH1KD tx: inconclusive; DT40 TDP1 no CPT: inconclusive; HT1080NT lethal: -24%; IL1B secr inh: -72*

What do the screens show for `CCc1ccccc1N1CCN(S(=O)(=O)c2ccc(F)c(C)c2)CC1`?
ELG1 DNA repair: inconclusive; TDP1 cell CPT: inconclusive; HT1080 IDH1KD tx: 10%; DT40 TDP1 no CPT: 21µM*; HT1080NT lethal: 7%; IL1B secr inh: -10

How did CCn1c(=O)cc(SCC(=O)NCCc2cc(OC)ccc2OC)c2ccccc21 do in these assays?
TDP1 cell CPT: 21µM*; DT40 TDP1 no CPT: 21µM*

How did O=C(O)c1cccc(NC(=O)c2cccc(S(=O)(=O)N3CCCCC3)c2)c1 do in these assays?
ELG1 DNA repair: inconclusive; TDP1 cell CPT: 7%; HT1080 IDH1KD tx: -21%; DT40 TDP1 no CPT: -8%; HT1080NT lethal: 3%; IL1B secr inh: -1

How did Cc1ccnc2c(N3C(=O)C4C5c6ccccc6C(c6ccccc65)C4C3=O)cccc12 (stereo unspecified) do in these assays?
ELG1 DNA repair: inconclusive; TDP1 cell CPT: 21µM*; HT1080 IDH1KD tx: -22%; DT40 TDP1 no CPT: 16µM*; HT1080NT lethal: 0%; IL1B secr inh: inconclusive

Results for CCCCN1C(C(=O)Nc2cc(C)on2)=C(O)c2ccccc2S1(=O)=O ?
ELG1 DNA repair: -21%; TDP1 cell CPT: 6%; HT1080 IDH1KD tx: 1%; DT40 TDP1 no CPT: -20%; HT1080NT lethal: 9%; IL1B secr inh: -9

Results for COc1ccc(C(=O)N/N=C/c2ccccn2)cc1OC ?
ELG1 DNA repair: -26%; TDP1 cell CPT: inconclusive; HT1080 IDH1KD tx: -29%; DT40 TDP1 no CPT: inconclusive; HT1080NT lethal: -15%; IL1B secr inh: -5

What do the screens show for `CC(=O)Nc1ccc(NC(=O)c2ccccc2Br)cc1`?
TDP1 cell CPT: 4%; HT1080 IDH1KD tx: 1%; DT40 TDP1 no CPT: -1%; HT1080NT lethal: 1%; IL1B secr inh: -11

Results for CC(OC(=O)c1cc(S(=O)(=O)N2CCOCC2)ccc1F)C(=O)NC1CCCCC1C (stereo unspecified) ?
ELG1 DNA repair: 3%; TDP1 cell CPT: -19%; HT1080 IDH1KD tx: 6%; DT40 TDP1 no CPT: -22%; HT1080NT lethal: 5%; IL1B secr inh: 4

Results for CCOCCOC(=O)c1[nH]c2c(c1C)C(=O)CC(c1cccs1)C2 (stereo unspecified) ?
ELG1 DNA repair: inconclusive; TDP1 cell CPT: 1µM*; HT1080 IDH1KD tx: 0.46µM*; DT40 TDP1 no CPT: 0.82µM*; HT1080NT lethal: 0.46µM*; IL1B secr inh: 45

How did Cc1cc(C)c2cccnc2c1O do in these assays?
TDP1 cell CPT: 1.3µM*; DT40 TDP1 no CPT: 1.1µM*

What do the screens show for `Cc1ccccc1P(=O)(c1ccccc1)c1ccccc1C`?
TDP1 cell CPT: inconclusive; HT1080 IDH1KD tx: -20%; DT40 TDP1 no CPT: 18µM*; HT1080NT lethal: 0%; IL1B secr inh: 4
